Our source for the outcome, activation and Potency values is PubChem BioAssay (NCATS).

The structures appear in SMILES notation. Unmarked numbers belong to inactive results. Inconclusive results are not listed. Active and inactive are the calls of the source. Unless noted, calls come from the whole dose curve; as a rule, active = well fitted curve in the direction sought with a large enough effect; inconclusive = small, poorly fitted or top-dose-only effect, or another doubt; inactive = no such curve, though single readings can be large; an effect the other way counts as inactive or inconclusive.

The target of assay [1] is Cytochrome P450 3A4 (Homo sapiens) (UniProt P08684). Briefly: qHTS Assay for Inhibitors and Substrates of Cytochrome P450 3A4 (AID 884). Note: series mostly up to about 57 µM; % is set by controls: 0 for no effect and ±100 for the full control effect; nearly all actives have a fitted effect of over 50% in size. A digest of the protocol: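 20 nM human CYP3A4 with 25 uM Luciferin-PPXE (at KM) in 200 mM KPO4, preincubated 10 min with compound; NADPH regeneration started a 60 min RT reaction. Luciferin detected by luminescence, normalized to 57 uM ketoconazole as full inhibition.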
Background: Quantitative high-throughput screening tests each substance at several concentrations.

A short description of assay [2]: Confirmation and Secondary Assay for Modulators of Hemoglobin Beta Chain Splicing at IVS2 654 locus (AID 910).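 Note: HeLa cells stably carrying EGFP split by mutant beta-globin IVS2-654 intron; per-well total GFP intensity by laser scanning cytometry after 2-day treatment; % of control where 0% means no effect.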 A digest of the protocol: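 Readout: per-well total peak green fluorescence (488 nm ex, 500–520 nm em) from objects 5–250 µm, reflecting correct splicing of an EGFP-654 reporter. Compounds were applied for 2 days at 37 °C to overnight-plated HeLa EGFP-654 cells; controls were DMSO and 500 nM IVS2-654 PNA.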

Assay [3] in a line: Confirmation and Secondary Assay for Modulators of Hemoglobin Beta Chain Splicing at IVS2 705 locus (AID 930).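 Note: HeLa cells stably expressing the EGFP-705 splicing reporter; series mostly up to about 46 µM; % of control where 0% means no effect.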 A digest of the protocol: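 Restored EGFP fluorescence after 2-day compound exposure reports splicing correction in IVS2-705 EGFP reporter HeLa cells; positive control was 500 nM splice-blocking PNA oligo. Signal measured as well total peak GFP intensity (488 nm excitation).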

A short description of assay [4]: Cellular Toxicity (caspase-3) Hek293 (AID 664).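 Note: cells exposed to compound for 16 h at 37 °C before readout.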 The essentials:
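HEK293 cells were exposed to compounds in complete medium for 16 hr at 37 °C, then caspase-3/7 activity was read by Caspase-Glo 3/7 luminescence after 20 min at room temperature. Data normalized to DMSO and 100 uM tamoxifen; AC50 from Hill fits.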

Assay [5] can be described thus: Cellular Toxicity (caspase-3) N2a (AID 665).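 Note: compound exposure lasted 16 h at 37 °C before readout.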 The essentials: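 Mouse N2a neuroblastoma cells (1500/well) were treated with compounds for 16 h at 37 °C, then caspase-3/7 activity was read by Caspase-Glo luminescence after 1 h at room temperature. Data were normalized to DMSO and 10 uM staurosporine; AC50 from Hill fits.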
Assay [6] is described as follows: Cellular Toxicity (caspase-3) NIH 3T3 (AID 666).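 Note: caspase signal read after 16 h compound exposure; 0% = DMSO basal and 100% = 100 µM tamoxifen stimulation.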 The essentials: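 Mouse NIH 3T3 fibroblasts (1000 cells/well) were treated with compound for 16 hr at 37°C in complete medium; caspase-3/7 activity was read by Caspase-Glo luminescence. Normalized to DMSO and 100 uM tamoxifen; AC50 from Hill fits.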
Assay [7] can be described thus: Cellular Toxicity (caspase-3) Renal Proximal Tubule (AID 667).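 Note: cells exposed to compound for 16 hours at 37 °C before detection; 0% = DMSO basal and 100% = 10 µM staurosporine.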 The essentials: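 Freshly isolated primary rat kidney proximal tubule cells, 1000/well, treated 16 hr at 37 °C, then Caspase-Glo 3/7 luminescence after 1 hr. Normalized to DMSO and 10 uM staurosporine; AC50 from Hill fit.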
Assay [8] in a line: Cell Viability - LYMP2-001 (AID 921).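 Note: series mostly up to about 92 µM; cells exposed to compound for 24 h at 37 °C; 0% = DMSO only and full inhibition = tetraoctylammonium bromide control wells; nearly all actives have a fitted effect of over 70% in size.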 A digest of the protocol:
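Human lymphoblastoid LYMP2-001 cells, 2500 per well, in complete medium, treated 24 h at 37 C. Viability from cellular ATP by CellTiter-Glo luminescence; AC50 from Hill-equation fits of qHTS concentration-response.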

A short description of assay [9]: MultiTox-Fluor Cytotoxicity Assay - LYMP1-001 - Dead Cells (AID 946).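 Note: 0% = DMSO and 100% = tetraoctylammonium bromide.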 A digest of the protocol: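 AC50 from Hill fit of concentration-response; data normalized to DMSO (basal) and 15 uM tetraoctylammonium bromide (100%). LYMP1-001 lymphoblastoid cells, 2500/well, 16 hr compound at 37 C; dead-cell protease fluorescence, Ex/Em 485/520.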
Assay [10] is described as follows: Cell Viability - LYMP1-002 - Assay at 16 hr (AID 948).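 Note: 0% = DMSO alone and full effect = 92 µM tetraoctylammonium bromide.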 A digest of the protocol: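 LYMP1-002 human lymphoblastoid cells, 2500/well, were treated with compounds for 16 hr at 37 C in complete medium. Viability was read as intracellular ATP by CellTiter-Glo luminescence, and AC50 was derived from a Hill fit to concentration-response data.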
In assay [11] the target is Cytochrome P450 3A4 (Homo sapiens) (UniProt P08684). Briefly: qHTS Assay for Activators of Cytochrome P450 3A4 (AID 885). Note: nearly all actives have a fitted effect of over 65% in size. The essentials: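 20nM CYP3A4 + 25uM Luciferin-PPXE (=KM), 200mM KPO4; cpd 10 min RT; NADPH regen, 60 min RT; stop w/ detection buffer, 20 min; luminescence. Normalized to 57 uM ketoconazole.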
Assay [12] is described as follows: qHTS Assay for Identification of Small Molecule Agonists for Hypoxia Response Element Signaling Pathway (AID 914; active = well fitted activation curve with a large enough effect in the signal ratio, with a control signal flat, not every such curve was filed as active; the % refers to the signal ratio; note: % of control where 0% means no effect). The conditions noted are these: ME-180 (cervical carcinoma) HRE-bla reporter, beta-lactamase ratio, CoCl2, 17 h; active compounds read high. A digest of the protocol: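 AC50 values come from titration-series %Activity, taken as the 460/530nm ratio of CCF4 fluorescence (excitation 405nm). CellSensor HRE-bla ME-180 cells were treated 17 hours at 37 C with compound plus an EC50 level of CoCl2.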

Assay [13] addresses Cytochrome P450 2C9 (Homo sapiens) (UniProt P11712). Briefly: qHTS Assay for Inhibitors and Substrates of Cytochrome P450 2C9 (AID 883). Note: potency is the fitted concentration of half-maximal effect; nearly all actives have a fitted effect of over 60% in size. The essentials:
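Inhibition of CYP2C9 is scored as loss of luminescence, with 57uM sulphaphenazole defining 100% inhibition. Substrate Luciferin-H is used at 100uM, equal to its KM; enzyme at 10nM in 25mM KPO4, 60 min at 37C with NADPH regeneration.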

Sequence of Cytochrome P450 3A4 (Homo sapiens) (P08684 whole entry, looked up): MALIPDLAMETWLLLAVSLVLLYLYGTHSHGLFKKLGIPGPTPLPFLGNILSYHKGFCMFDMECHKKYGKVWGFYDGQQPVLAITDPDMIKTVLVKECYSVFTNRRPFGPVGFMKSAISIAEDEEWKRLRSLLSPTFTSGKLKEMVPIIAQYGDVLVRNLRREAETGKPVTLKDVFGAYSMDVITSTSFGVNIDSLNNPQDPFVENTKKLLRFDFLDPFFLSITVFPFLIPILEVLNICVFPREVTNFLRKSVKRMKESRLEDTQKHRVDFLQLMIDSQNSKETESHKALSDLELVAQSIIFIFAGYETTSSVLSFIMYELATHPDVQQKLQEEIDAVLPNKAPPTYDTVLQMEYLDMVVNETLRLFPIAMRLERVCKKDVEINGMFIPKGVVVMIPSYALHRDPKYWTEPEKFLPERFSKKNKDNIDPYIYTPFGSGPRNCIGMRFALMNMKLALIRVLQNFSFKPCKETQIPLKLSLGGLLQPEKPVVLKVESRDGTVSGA
Sequence of Cytochrome P450 2C9 (Homo sapiens) (P11712 whole entry, looked up): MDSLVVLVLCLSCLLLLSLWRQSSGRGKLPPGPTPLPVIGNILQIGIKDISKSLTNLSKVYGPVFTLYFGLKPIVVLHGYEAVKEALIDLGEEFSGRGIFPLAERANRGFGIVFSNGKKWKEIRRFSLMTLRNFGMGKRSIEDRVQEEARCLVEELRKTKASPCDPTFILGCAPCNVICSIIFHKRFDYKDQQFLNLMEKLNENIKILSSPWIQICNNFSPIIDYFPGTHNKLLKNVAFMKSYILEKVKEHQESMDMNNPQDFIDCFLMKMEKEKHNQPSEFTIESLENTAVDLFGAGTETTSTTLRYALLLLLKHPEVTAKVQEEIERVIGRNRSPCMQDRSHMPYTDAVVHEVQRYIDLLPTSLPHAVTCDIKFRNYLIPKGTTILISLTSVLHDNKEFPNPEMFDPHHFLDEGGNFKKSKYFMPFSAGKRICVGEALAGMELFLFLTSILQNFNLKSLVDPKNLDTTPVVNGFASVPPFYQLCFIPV

For the compound `CCOC(N)=O`, the result in assay [1], in [2] and in [3] was inactive.
On to `COc1ccc(O)cc1`, for which the compound was classed as inactive in assay [4], in assay [5], in assay [6], in [7], in [1] and in [8]. The result in assay [9] and in assay [10] was inactive.
For `Cc1cc(C)nc(NS(=O)(=O)c2ccc(N)cc2)n1`, the call in assay [4], in assay [5], in assay [6], in [7], in assay [11] and in assay [2] was inactive. In addition, the result in assay [8], in assay [3], in assay [9] and in assay [10] was inactive. For the same compound, the activation in [12] is -4.03%.
In the case of `Cc1c(NC(C)C)c(=O)n(-c2ccccc2)n1C`, the call in [1], in [2] and in assay [3] was inactive.
For the compound `CC(=O)NS(=O)(=O)c1ccc(N)cc1`, the call in assay [4], in [5], in assay [6], in assay [7], in assay [2] and in assay [8] was inactive. Moreover, the call in [3], in assay [9] and in assay [10] was inactive.
For `Cc1cccc(Nc2ccccc2C(=O)O)c1C`, the Potency in [13] is 7.94 µM (active). Moreover, the compound was classed as inactive in assay [1], in assay [2] and in assay [3].
Consider `CCN(CC)C(=O)c1cccc(C)c1`, for which the call in assay [4], in assay [5], in [6], in assay [7], in assay [2] and in [8] was inactive. The compound was called inactive in [3], in assay [9] and in assay [10].
Regarding `FC(F)(F)C(Cl)Br` (configuration not stated), the outcome in assay [4], in [5], in assay [6], in assay [7], in assay [1] and in assay [8] was inactive. Moreover, the result in assay [9] and in assay [10] was inactive.
Take `C/C=C/C(=O)N(CC)c1ccccc1C`: the call in [1], in assay [2] and in [3] was inactive.
Turning to `O=C(c1ccccc1)C(O)c1ccccc1` (configuration not stated), the call in [4], in assay [5], in assay [6], in [7], in [1] and in assay [8] was inactive. For the same compound, the outcome in assay [9] and in assay [10] was inactive.
On to `CCCCCCCC(=O)OCC(COC(=O)CCCCCCC)OC(=O)CCCCCCC`, for which the result in assay [4], in assay [5], in assay [6], in [7], in [1] and in [8] was inactive. In addition, the compound was called inactive in assay [9] and in assay [10].
`O=C1C(c2[nH]c3ccccc3c2O)=Nc2ccccc21`: the call in assay [4], in [5], in assay [6], in [7], in [1] and in [8] was inactive. Also, the call in assay [9] and in assay [10] was inactive.
Consider `CC(=O)Nc1ccc(C(=O)O)cc1`, for which the compound was classed as inactive in [4], in assay [5], in assay [6], in [7], in assay [1] and in [8]. The call in [9] and in assay [10] was inactive.
`Cn1c([N+](=O)[O-])cnc1COC(N)=O`: the compound was called inactive in assay [1], in assay [2] and in [3].
On to `O=C1c2cccc(O)c2C(=O)c2c(O)cccc21`, for which the call in assay [4], in [5], in assay [6], in assay [7], in assay [1] and in assay [2] was inactive. For the same compound, the compound was classed as inactive in [3], in assay [9] and in [10].
